Drawing on PubChem BioAssay (NCI), this text covers growth inhibition for 40 compounds.

Several values for one entry are separate records, joined by “and”; a condition that tells them apart may be missing. Equal values may be shown once. The panel holds about 79,000 compounds, 15% with a hit somewhere; the sample as a whole holds those more often. A number with no mark means an inactive call. Activity calls are given as the source filed them. Cut-off read from the data, not from the text of the source: active = growth inhibition above about 70%; inactive = the rest.

One experiment can be described thus: NCI Yeast Anticancer Drug Screen. Data for the sgs1 mgt1 strain (AID 161).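 Note: 0% = growth of cultures given vehicle only.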 The note with it: S. cerevisiae sgs1 mgt1 strain, at 50.0 µM, hits give high values. Summed up:
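Growth of a repair-deficient yeast mutant was monitored after compound treatment and expressed as inhibition relative to vehicle-treated cultures.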
As for `O=C(O)c1cc[c]([Hg][S]c2ncnc3nc[nH]c23)cc1`, the growth inhibition was 98.6% (active).

In the case of `Cc1ccc(C(C)(C)C)c(OP(=S)(S)Oc2cc(C)ccc2C(C)(C)C)c1.[Pb]`, the growth inhibition is -1.3%.

Turning to `CCOS(=O)(=O)OCC`, the growth inhibition was 4.25%.

On to `CCOC(=O)C(C)(C)C(OP(=S)(OCC)OCC)=C(C)C`, for which the growth inhibition was 12.7%.

With `CCCO[As](=O)(OCCC)OCCC`, the growth inhibition is 5.8%.

As to `O=C(c1ccccc1)C1C(c2ccccc2)N1Cc1ccccc1` (stereo not drawn), the growth inhibition is 10.2%.

Take `C1CSCCO1.[Cu+2].[O-][Cl+3]([O-])([O-])O`: the growth inhibition was -0.4%.

With `COc1ccc2[nH]cc(CN(C)C)c2c1`, the growth inhibition is -10.2%.

For the compound `C=CCN1CCC23c4c5ccc(O)c4OC2C(=NN=C2CCC4(O)C6Cc7ccc(O)c8c7C4(CCN6CC=C)C2O8)CCC3(O)C1C5` (stereo not drawn), the growth inhibition is 10%.

On to `Cc1cc(Cl)ccc1N`, for which the growth inhibition was 0.65%.

On to `COc1ccc(C(N)Cc2cc(OC)c(OC)c(OC)c2)cc1` (stereo not drawn), for which the growth inhibition is 2.9%.

`O=C(Nc1ccc(Cl)cc1C(=O)c1ccccc1)c1ccc(Cl)cc1`: the growth inhibition was 4.25%.

`[Ni+2].[O-]c1ccc(Cl)cc1C=NCc1ccccn1.[O-]c1ccc(Cl)cc1C=NCc1ccccn1`: the growth inhibition was 97.5% (active).

Take `CCCCOCN(COCCCC)C(C)Cc1ccccc1` (stereo not drawn): the growth inhibition is -12.5%.

As for `[C-]#[O+].[C-]#[O+].[C-]#[O+].[Ni].c1ccc([PH+](CC[PH+](c2ccccc2)c2ccccc2)CC[PH+](c2ccccc2)c2ccccc2)cc1`, the growth inhibition was 46.7%.

`O=C([O-])C(F)(F)C(F)(F)F.[C-]#[O+].[C-]#[O+].[C-]#[O+].[C-]#[O+].[C-]#[O+].[Mn]`: the growth inhibition is 3.65%.

Regarding `CC1CCC(OC(=O)CCl)CC1` (stereo not drawn), the growth inhibition is 13.3%.

On to `CCCCNCCc1cccnc1`, for which the growth inhibition is 20.8%.

Turning to `COc1cccc(C=C(C#N)C#N)c1OC`, the growth inhibition was -3.35%.

In the case of `Cc1ccc(O)c(Cl)c1`, the growth inhibition is -19.4%.

Consider `O=CNc1ccc(Cl)cc1C(=O)c1ccccc1`, for which the growth inhibition was 15.2%.

On to `CC1(C)OCC(C2NC2C2COC(C)(C)O2)O1` (stereo not drawn), for which the growth inhibition is -11.1%.

The nature of the next experiment: NCI Yeast Anticancer Drug Screen. Data for the cln2 rad14 strain (AID 165).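 Note: 0% = growth equal to vehicle treated cultures.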 The note with it: S. cerevisiae cln2 rad14 strain, at 50.0 µM, hits give high values. Summed up: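 Readout is yeast growth inhibition versus vehicle-treated controls, using a strain with cln2 and rad14 alterations exposed to compound.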
Regarding `N.N.N.N.O=C([O-])C(=O)O.O=C([O-])C(=O)[O-].[Co+3]`, the growth inhibition was 13.6%.

Take `O=C1NC(=O)C(CC(C(=O)C(=O)Nc2ccccc2Cl)C(=O)c2ccc3ccccc3c2)C(=O)N1` (stereo not drawn): the growth inhibition is -32.8%.

As to `CSCCC([NH-])C(=O)O.CSCCC([NH-])C(=O)O.[Cu+2]` (stereo not drawn), the growth inhibition is -33.3%.

For `CC(C)=NNC1=NC(CC(C)C)P(=O)(NCCCCNP2(=O)SC(NN=C(C)C)=NC2CC(C)C)S1` (stereo not drawn), the growth inhibition was -18.2%.

Take `CCCCOS(C)(=O)=O`: the growth inhibition is 5.8%.

Turning to `CN(C)NP(c1ccccc1)c1ccccc1`, the growth inhibition was -6.1%.

Turning to `NC(CO)Cc1ccccc1` (stereo not drawn), the growth inhibition was -21.6% and 4.05%.

As to `O=C(CN1CCCCC1)c1ccc(Br)cc1`, the growth inhibition is -20.9%.

As to `COc1ccc(N=NC(=O)NC(CC(C)C)C(=O)NCC(=O)O)cc1` (stereo not drawn), the growth inhibition was 28.8%.

As for `COc1cc(C(=O)O)cc(OC)c1OC`, the growth inhibition was -26.8%.

For `CCCCC[N+]1=Cc2cc(O)c(O)cc2CC1`, the growth inhibition was -24.9%.

As for `O=C(O)C(=O)Cc1ccc2c(c1)OCO2`, the growth inhibition is -32.9%.

On to `O=C1NCCCCC1Cl` (stereo not drawn), for which the growth inhibition is -21%.

Turning to `COC(=O)N/N=C(\C)C(CN(C)C)C(c1ccccc1)c1c(O)c2ccccc2oc1=O` (stereo not drawn), the growth inhibition is 34.6%.

As to `Fc1ccc(C(Cl)(Cl)Cl)cc1`, the growth inhibition is -17.2%.

In the case of `C=C[CH2][Sn]([CH3])([CH3])[CH2]C=C`, the growth inhibition was -19.4%.

As to `CC(O)C[As](=O)(O)c1ccccc1Cl` (stereo not drawn), the growth inhibition is -2.55%.

For the compound `NCCCP(c1ccccc1)c1ccccc1`, the growth inhibition is 8.7%.

With `O=C(O)c1cc[c]([Hg][S]c2ncnc3nc[nH]c23)cc1`, the growth inhibition was 98.2% (active).

For `Cc1ccc(C(C)(C)C)c(OP(=S)(S)Oc2cc(C)ccc2C(C)(C)C)c1.[Pb]`, the growth inhibition is 9.7%.

`CCOS(=O)(=O)OCC`: the growth inhibition is -0.45%.

Turning to `CCOC(=O)C(C)(C)C(OP(=S)(OCC)OCC)=C(C)C`, the growth inhibition was 23.8%.

As to `CCCO[As](=O)(OCCC)OCCC`, the growth inhibition was 11.8%.

With `O=C(c1ccccc1)C1C(c2ccccc2)N1Cc1ccccc1` (stereo not drawn), the growth inhibition is 6.15%.

As for `C1CSCCO1.[Cu+2].[O-][Cl+3]([O-])([O-])O`, the growth inhibition was -36.8%.

On to `COc1ccc2[nH]cc(CN(C)C)c2c1`, for which the growth inhibition is 5.3%.
